In the supplement of paper PMC10849652:
About 7,900 targets were measured; listed, in parts, are those with a hit and a random draw of the rest. About 0.6% of all pairs of compound and target were hits.

Legend:
Experiment in all cases: log2 fold change, soluble protein after heating vs DMSO (PISA); higher = thermal stabilisation; K562 cells, 10 uM, 30 min; active = over 0.2 and 3.5 SD of the protein, either way, in both replicates (recomputed)
bafetinib = compound: Cc1ccc(NC(=O)c2ccc(CN3CC[C@H](N(C)C)C3)c(C(F)(F)F)c2)cc1Nc1nccc(-c2cncnc2)n1 [bafetinib]
How it was run: (§1)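 Values are thermal stability changes relative to control samples and are taken from duplicates. They are stated as log2 fold changes. Before quantification by TMTpro 16plex LC-MS/MS with equalised channel sums, K562 cells at 2×10^6 cells/mL were treated with 10 μM compound for 30 min, heated in aliquots for 3 min across 48°C-58°C, pooled, extracted in PBS with 0.5% NP-40 at 4°C, and centrifuged at 21,000xg for 90 min to give the soluble supernatant.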

[1] = compound: Cc1cccc(CC(=O)N2CCc3c2ccc(-c2cn(C)c4ncnc(N)c24)c3F)n1
How it was run: as §1

nilotinib = compound: Cc1cn(-c2cc(NC(=O)c3ccc(C)c(Nc4nccc(-c5cccnc5)n4)c3)cc(C(F)(F)F)c2)cn1 [nilotinib]
How it was run: as §1

[2] = compound: Cc1nc(Nc2n[nH]c3c2CN(C(=O)N[C@H](CN(C)C)c2ccccc2)C3(C)C)c2sccc2n1
How it was run: as §1

dasatinib = compound: Cc1nc(Nc2ncc(C(=O)Nc3c(C)cccc3Cl)s2)cc(N2CCN(CCO)CC2)n1 [dasatinib]
How it was run: as §1

[3] = compound: Cc1ncc(-c2ccnc(Nc3ccc(S(C)(=O)=O)cc3)n2)n1C(C)C
How it was run: as §1

[4] = compound: Cn1cc(-c2ccc3c(c2)CCN3C(=O)Cc2cccc(C(F)(F)F)c2)c2c(N)ncnc21
How it was run: as §1

[5] = compound: Cn1cc(-c2ccc3nnc(C(F)(F)c4ccc5ncccc5c4)n3n2)cn1
How it was run: as §1

tipifarnib = compound: Cn1cncc1[C@@](N)(c1ccc(Cl)cc1)c1ccc2c(c1)c(-c1cccc(Cl)c1)cc(=O)n2C [tipifarnib]
How it was run: as §1

mubritinib = compound: FC(F)(F)c1ccc(/C=C/c2nc(COc3ccc(CCCCn4ccnn4)cc3)co2)cc1 [mubritinib]
How it was run: as §1

[6] = compound: NC(=O)Nc1cc(-c2cccc(F)c2)sc1C(=O)N[C@H]1CCCNC1
How it was run: as §1

[7] = compound: NC(=O)c1cnc(N[C@@H]2CCCC[C@@H]2N)nc1Nc1cccc(-n2nccn2)c1
How it was run: as §1

[8] = compound: NC1(c2ccc(-c3nc4ccn5c(=O)[nH]nc5c4cc3-c3ccccc3)cc2)CCC1
How it was run: as §1

[9] = compound: NCC(=O)Nc1ccc(-n2nc(C(F)(F)F)cc2-c2ccc3c(ccc4ccccc43)c2)cc1
How it was run: as §1

entinostat = compound: Nc1ccccc1NC(=O)c1ccc(CNC(=O)OCc2cccnc2)cc1 [entinostat]
How it was run: as §1

vorinostat = compound: O=C(CCCCCCC(=O)Nc1ccccc1)NO [vorinostat]
How it was run: as §1

citarinostat = compound: O=C(CCCCCCNC(=O)c1cnc(N(c2ccccc2)c2ccccc2Cl)nc1)NO [citarinostat]
How it was run: as §1

silmitasertib = compound: O=C(O)c1ccc2c(c1)nc(Nc1cccc(Cl)c1)c1ccncc12 [silmitasertib]
How it was run: as §1

[10] = compound: O=C1NC(=O)C(c2cnc3ccccn23)=C1c1cn2c3c(cc(F)cc13)CN(C(=O)N1CCCCC1)CC2
How it was run: as §1

[11] = compound: c1cc(OCCN2CCCCC2)cc(-c2n[nH]c3ccc(-c4nnc[nH]4)cc23)c1
How it was run: as §1

Measured: log2 fold change

MAST4 (UniProt O15021)
Sequence of UniProt O15021 (O15021 whole entry, looked up): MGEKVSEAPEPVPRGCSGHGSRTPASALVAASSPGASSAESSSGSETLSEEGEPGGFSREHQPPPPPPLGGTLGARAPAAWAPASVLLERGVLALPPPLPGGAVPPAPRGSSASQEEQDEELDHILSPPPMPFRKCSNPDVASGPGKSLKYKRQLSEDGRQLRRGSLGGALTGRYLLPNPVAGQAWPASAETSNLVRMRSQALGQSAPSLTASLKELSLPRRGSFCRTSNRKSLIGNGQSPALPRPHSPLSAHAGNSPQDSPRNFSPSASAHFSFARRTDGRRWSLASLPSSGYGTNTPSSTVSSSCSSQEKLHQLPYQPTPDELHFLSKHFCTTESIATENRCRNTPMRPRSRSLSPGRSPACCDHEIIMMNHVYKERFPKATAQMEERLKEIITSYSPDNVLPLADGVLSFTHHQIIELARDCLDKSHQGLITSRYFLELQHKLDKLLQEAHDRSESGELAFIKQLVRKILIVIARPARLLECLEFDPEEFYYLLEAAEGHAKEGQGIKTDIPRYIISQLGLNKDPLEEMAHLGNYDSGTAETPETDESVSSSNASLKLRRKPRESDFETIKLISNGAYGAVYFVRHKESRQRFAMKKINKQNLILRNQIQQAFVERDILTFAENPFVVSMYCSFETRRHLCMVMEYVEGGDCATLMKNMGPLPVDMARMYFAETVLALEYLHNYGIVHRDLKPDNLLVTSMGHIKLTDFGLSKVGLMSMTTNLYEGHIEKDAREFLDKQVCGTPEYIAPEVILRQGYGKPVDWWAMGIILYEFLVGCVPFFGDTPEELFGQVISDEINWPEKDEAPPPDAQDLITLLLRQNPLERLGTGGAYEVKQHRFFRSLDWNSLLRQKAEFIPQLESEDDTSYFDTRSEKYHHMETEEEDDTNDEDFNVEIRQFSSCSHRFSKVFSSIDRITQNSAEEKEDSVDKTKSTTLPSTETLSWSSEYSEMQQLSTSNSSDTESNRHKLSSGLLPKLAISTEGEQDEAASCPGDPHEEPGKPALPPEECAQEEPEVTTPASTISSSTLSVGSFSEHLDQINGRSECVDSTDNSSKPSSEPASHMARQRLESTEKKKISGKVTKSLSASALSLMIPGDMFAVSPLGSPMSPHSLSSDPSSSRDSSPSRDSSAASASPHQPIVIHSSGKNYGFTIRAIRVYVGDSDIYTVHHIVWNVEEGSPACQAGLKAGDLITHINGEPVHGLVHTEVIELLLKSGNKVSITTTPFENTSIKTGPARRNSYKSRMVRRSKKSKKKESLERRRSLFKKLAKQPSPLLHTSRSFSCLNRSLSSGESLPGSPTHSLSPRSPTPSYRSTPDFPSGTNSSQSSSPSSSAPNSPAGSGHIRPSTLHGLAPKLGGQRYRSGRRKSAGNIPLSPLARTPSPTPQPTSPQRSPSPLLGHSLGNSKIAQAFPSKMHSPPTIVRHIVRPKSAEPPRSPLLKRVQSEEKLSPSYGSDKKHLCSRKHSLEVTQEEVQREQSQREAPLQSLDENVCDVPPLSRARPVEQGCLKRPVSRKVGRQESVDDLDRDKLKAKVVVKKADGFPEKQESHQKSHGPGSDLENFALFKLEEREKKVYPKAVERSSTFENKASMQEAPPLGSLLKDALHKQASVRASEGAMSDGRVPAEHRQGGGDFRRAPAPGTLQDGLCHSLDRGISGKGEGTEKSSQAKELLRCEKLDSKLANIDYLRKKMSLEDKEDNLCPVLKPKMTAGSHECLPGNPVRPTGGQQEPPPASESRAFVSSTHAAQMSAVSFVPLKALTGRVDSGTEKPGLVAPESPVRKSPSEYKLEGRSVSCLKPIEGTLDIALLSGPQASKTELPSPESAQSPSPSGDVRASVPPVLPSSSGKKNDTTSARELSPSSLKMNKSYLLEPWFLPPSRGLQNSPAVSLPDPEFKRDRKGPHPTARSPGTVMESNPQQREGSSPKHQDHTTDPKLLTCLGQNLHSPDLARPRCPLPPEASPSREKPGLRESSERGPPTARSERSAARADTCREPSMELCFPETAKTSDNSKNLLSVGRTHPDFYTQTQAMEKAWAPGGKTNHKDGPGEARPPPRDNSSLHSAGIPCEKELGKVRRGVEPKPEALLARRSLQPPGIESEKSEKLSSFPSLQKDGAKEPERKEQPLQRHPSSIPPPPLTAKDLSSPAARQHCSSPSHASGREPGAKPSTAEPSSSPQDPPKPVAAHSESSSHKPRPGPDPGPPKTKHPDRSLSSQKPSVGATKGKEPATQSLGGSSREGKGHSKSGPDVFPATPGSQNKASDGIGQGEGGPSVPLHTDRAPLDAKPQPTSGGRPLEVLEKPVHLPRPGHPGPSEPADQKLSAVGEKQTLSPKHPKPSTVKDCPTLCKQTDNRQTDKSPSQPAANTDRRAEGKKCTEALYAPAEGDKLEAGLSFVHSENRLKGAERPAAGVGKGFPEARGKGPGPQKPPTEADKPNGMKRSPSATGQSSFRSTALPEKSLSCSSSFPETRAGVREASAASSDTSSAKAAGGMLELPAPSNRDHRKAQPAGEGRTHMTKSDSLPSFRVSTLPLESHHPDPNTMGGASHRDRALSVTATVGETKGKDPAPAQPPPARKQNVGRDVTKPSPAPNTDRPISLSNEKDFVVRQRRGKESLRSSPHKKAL
inactive: bafetinib -0.029 | [1] 0.034 | nilotinib -0.073 | dasatinib -0.112 | [3] -0.004 | [4] 0.131 | [5] 0.09 | tipifarnib -0.087 | mubritinib -0.003 | [6] -0.217 | [7] -0.038 | [8] -0.298 | [9] -0.115 | entinostat 0.085 | vorinostat 0.045 | citarinostat 0.135 | silmitasertib -0.053 | [10] 0.051 | [11] -0.151
active: [2] -0.757

LSR (UniProt Q86X29)
inactive: bafetinib 0.068 | [1] -0.057 | nilotinib 0.024 | dasatinib 0.003 | [3] 0.009 | [4] 0.072 | [5] 0.018 | tipifarnib 0.011 | mubritinib 0.01 | [6] -0.135 | [7] 0.066 | [8] 0.066 | [9] 0.039 | entinostat -0.054 | vorinostat -0.027 | citarinostat 0.006 | silmitasertib -0.036 | [10] 0.03 | [11] -0.012
active: [2] -0.254

MAGEC2 (UniProt Q9UBF1)
Sequence of UniProt Q9UBF1 (Q9UBF1 whole entry, looked up): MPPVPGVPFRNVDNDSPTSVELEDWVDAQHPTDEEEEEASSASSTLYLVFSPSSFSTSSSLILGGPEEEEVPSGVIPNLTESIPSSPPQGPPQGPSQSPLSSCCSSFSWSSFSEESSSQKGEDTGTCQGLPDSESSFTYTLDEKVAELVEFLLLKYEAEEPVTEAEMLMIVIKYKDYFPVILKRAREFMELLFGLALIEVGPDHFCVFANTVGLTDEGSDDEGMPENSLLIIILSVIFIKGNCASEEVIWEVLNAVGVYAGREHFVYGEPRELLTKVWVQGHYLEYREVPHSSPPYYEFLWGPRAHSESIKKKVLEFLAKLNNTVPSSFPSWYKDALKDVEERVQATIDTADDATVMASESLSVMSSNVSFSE
inactive: bafetinib -0.024 | [1] -0.065 | nilotinib -0.02 | [2] 0.021 | dasatinib 0.059 | [3] 0 | [4] -0.056 | [5] -0.07 | tipifarnib -0.02 | mubritinib -0.015 | [6] 0.013 | [7] -0.037 | [8] -0.021 | [9] -0.004 | entinostat -0.009 | vorinostat 0.032 | citarinostat 0.029 | silmitasertib 0.057 | [10] 0.089 | [11] -0.09

KIF13A (UniProt Q9H1H9)
inactive: bafetinib -0.033 | [1] -0.095 | nilotinib 0.012 | [2] -0.01 | dasatinib -0.044 | [3] 0.008 | [4] 0.029 | [5] -0.032 | tipifarnib -0.014 | mubritinib 0.024 | [6] -0.049 | [7] -0.008 | [8] -0.078 | [9] -0.064 | entinostat 0.04 | vorinostat -0.178 | citarinostat -0.041 | silmitasertib 0 | [10] -0.005 | [11] -0.061

MGST1 (UniProt P10620)
Sequence of UniProt P10620 (P10620 whole entry, looked up): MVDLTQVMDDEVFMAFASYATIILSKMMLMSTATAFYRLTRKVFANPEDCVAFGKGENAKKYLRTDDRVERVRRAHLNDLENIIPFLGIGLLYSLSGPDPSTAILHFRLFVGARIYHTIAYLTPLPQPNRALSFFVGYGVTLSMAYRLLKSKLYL
inactive: bafetinib -0.001 | [1] -0.053 | nilotinib -0.006 | [2] 0.078 | dasatinib 0.084 | [3] -0.039 | [4] -0.013 | [5] 0.014 | tipifarnib 0.131 | mubritinib -0.005 | [6] -0.025 | [7] -0.024 | [8] -0.035 | [9] 0.163 | entinostat 0.031 | vorinostat 0.027 | citarinostat -0.065 | silmitasertib 0.036 | [10] -0.086 | [11] 0.122

INPP1 (UniProt P49441)
Sequence of UniProt P49441 (P49441 whole entry, looked up): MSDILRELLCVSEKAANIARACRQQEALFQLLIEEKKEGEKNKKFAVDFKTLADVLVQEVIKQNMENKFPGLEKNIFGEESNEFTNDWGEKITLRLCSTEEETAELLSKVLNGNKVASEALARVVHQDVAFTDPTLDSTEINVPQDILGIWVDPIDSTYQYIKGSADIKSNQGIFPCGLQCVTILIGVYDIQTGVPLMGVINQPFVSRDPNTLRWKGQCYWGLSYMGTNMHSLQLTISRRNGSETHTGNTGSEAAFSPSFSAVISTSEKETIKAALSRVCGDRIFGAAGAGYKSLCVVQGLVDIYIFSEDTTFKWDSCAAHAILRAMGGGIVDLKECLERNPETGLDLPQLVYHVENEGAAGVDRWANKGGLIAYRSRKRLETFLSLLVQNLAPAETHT
inactive: bafetinib 0.003 | [1] 0.094 | nilotinib -0.001 | [2] 0.067 | dasatinib 0.027 | [3] 0.053 | [4] 0.037 | [5] 0.027 | tipifarnib -0.135 | mubritinib 0.15 | [6] -0.11 | [7] -0.035 | [8] -0.108 | [9] -0.036 | entinostat -0.089 | vorinostat -0.066 | citarinostat 0.024 | silmitasertib -0.042 | [10] 0.023 | [11] -0.039

LPIN1 isoform 7 (UniProt Q14693)
Sequence of UniProt Q14693 (Q14693 whole entry, looked up): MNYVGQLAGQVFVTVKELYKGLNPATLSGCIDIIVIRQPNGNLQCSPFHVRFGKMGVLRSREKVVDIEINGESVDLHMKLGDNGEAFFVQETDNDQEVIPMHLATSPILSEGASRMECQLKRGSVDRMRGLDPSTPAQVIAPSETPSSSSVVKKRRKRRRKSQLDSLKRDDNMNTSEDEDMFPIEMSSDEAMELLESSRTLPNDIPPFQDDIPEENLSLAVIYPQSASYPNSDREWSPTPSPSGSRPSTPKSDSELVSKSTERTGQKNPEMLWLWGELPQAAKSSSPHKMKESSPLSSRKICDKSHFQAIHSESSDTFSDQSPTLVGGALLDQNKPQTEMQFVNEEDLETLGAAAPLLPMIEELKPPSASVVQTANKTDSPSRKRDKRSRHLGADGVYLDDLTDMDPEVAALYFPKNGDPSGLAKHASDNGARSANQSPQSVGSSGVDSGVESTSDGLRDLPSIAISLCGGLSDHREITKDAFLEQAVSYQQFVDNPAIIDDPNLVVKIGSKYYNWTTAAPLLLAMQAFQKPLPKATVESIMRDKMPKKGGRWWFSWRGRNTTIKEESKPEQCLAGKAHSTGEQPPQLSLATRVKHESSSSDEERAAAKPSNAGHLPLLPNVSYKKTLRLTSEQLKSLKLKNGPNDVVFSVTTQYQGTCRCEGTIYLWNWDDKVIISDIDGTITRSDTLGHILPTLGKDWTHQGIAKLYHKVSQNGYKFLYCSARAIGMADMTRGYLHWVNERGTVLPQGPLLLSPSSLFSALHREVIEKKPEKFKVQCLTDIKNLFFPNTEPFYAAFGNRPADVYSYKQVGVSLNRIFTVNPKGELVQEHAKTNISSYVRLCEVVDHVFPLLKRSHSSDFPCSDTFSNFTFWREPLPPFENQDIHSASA
inactive: bafetinib -0.076 | [1] 0.051 | nilotinib -0.038 | [2] 0.046 | dasatinib -0.016 | [3] -0.079 | [4] -0.025 | [5] -0.058 | tipifarnib -0.019 | mubritinib 0.095 | [6] -0.006 | [7] -0.011 | [8] -0.039 | [9] -0.03 | entinostat -0.027 | vorinostat 0.136 | citarinostat 0.001 | silmitasertib -0.139 | [10] -0.098 | [11] -0.048

MAPKAPK5 (UniProt Q8IW41)
inactive: bafetinib 0.123 | [1] -0.014 | nilotinib 0.057 | [2] -0.035 | dasatinib -0.031 | [3] 0.052 | [4] -0.065 | [5] -0.074 | tipifarnib -0.083 | mubritinib 0.075 | [7] 0.029 | [8] -0.051 | [9] -0.009 | entinostat 0.027 | vorinostat 0.053 | citarinostat -0.003 | silmitasertib -0.044 | [10] -0.078 | [11] 0.213
active: [6] 0.382

KPNA4 (UniProt O00629)
inactive: bafetinib -0.111 | [1] 0.021 | nilotinib 0.04 | [2] -0.155 | dasatinib -0.017 | [3] -0.033 | [4] 0.021 | [5] 0.032 | tipifarnib -0.004 | mubritinib 0.093 | [6] -0.06 | [7] -0.054 | [8] -0.072 | [9] -0.053 | entinostat -0.01 | vorinostat 0.019 | citarinostat 0.051 | silmitasertib 0.065 | [10] -0.017 | [11] -0.111

LARP1 (UniProt Q6PKG0)
inactive: bafetinib 0.049 | [1] 0.024 | nilotinib -0.063 | [2] -0.014 | dasatinib 0.014 | [3] -0.028 | [4] -0.067 | [5] -0.043 | tipifarnib 0.047 | mubritinib -0.011 | [6] -0.064 | [7] 0.002 | [8] 0.051 | [9] -0.04 | entinostat 0.02 | vorinostat 0.043 | citarinostat -0.025 | silmitasertib 0.028 | [10] 0.113 | [11] -0.133

LAMP2 (UniProt P13473)
inactive: bafetinib -0.124 | [1] -0.051 | nilotinib 0.002 | [2] -0.014 | dasatinib 0.017 | [3] 0.014 | [4] 0.048 | [5] 0.035 | tipifarnib 0.14 | mubritinib 0.017 | [6] -0.013 | [7] 0.043 | [8] -0.122 | [9] 0.055 | entinostat -0.045 | vorinostat 0.083 | citarinostat 0.158 | silmitasertib 0.005 | [10] 0.065 | [11] -0.11

IPO11 isoform 2 (UniProt Q9UI26)
inactive: bafetinib -0.056 | [1] 0.045 | nilotinib 0.012 | [2] -0.03 | dasatinib -0.049 | [3] 0.039 | [4] -0.008 | [5] -0.029 | tipifarnib -0.132 | mubritinib 0.069 | [6] -0.004 | [7] -0.074 | [8] -0.113 | [9] -0.039 | entinostat 0.022 | vorinostat 0.027 | citarinostat 0.048 | silmitasertib 0.032 | [10] -0.027 | [11] 0.005

LTO1 (UniProt Q8WV07)
Sequence of UniProt Q8WV07 (Q8WV07 whole entry, looked up): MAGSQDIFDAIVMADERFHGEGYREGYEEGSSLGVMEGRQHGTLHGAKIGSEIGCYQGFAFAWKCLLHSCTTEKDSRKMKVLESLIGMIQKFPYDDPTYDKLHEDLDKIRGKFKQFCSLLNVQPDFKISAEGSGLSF
inactive: bafetinib -0.013 | [1] -0.004 | nilotinib -0.036 | [2] -0.072 | dasatinib 0 | [3] 0.039 | [4] -0.025 | [5] -0.02 | tipifarnib -0.063 | mubritinib 0.038 | [6] -0.077 | [7] 0.009 | [8] -0.011 | [9] 0.094 | entinostat -0.097 | vorinostat 0.005 | citarinostat 0.044 | silmitasertib 0.158 | [10] -0.015 | [11] -0.126

LPCAT3 (UniProt Q6P1A2)
Sequence of UniProt Q6P1A2 (Q6P1A2 whole entry, looked up): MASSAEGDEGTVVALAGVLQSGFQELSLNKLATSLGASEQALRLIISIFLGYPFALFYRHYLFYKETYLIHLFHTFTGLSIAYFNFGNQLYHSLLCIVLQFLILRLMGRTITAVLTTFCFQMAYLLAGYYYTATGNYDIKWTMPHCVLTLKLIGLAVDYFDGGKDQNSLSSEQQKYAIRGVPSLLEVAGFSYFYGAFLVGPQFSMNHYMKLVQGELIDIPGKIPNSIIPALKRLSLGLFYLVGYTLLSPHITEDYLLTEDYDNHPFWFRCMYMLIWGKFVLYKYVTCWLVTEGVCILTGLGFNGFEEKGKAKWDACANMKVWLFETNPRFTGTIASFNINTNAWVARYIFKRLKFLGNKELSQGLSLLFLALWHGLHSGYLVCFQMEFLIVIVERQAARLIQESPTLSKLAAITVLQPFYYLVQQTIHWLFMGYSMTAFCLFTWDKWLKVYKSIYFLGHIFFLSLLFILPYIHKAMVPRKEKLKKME
active: [3] 0.363
inactive: bafetinib 0.108 | [1] 0.063 | nilotinib 0.044 | [2] 0 | dasatinib 0.051 | [4] 0.153 | [5] -0.015 | tipifarnib -0.216 | mubritinib 0.034 | [6] -0.074 | [7] -0.105 | [8] -0.185 | [9] -0.229 | entinostat 0.044 | vorinostat 0.024 | citarinostat 0.087 | silmitasertib 0.05 | [10] -0.091 | [11] 0.072

MAPK8 isoform 3 (UniProt P45983)
active: [2] 0.415 | [3] 0.495
inactive: bafetinib -0.011 | [1] -0.048 | nilotinib 0.022 | dasatinib -0.318 | [4] 0.047 | [5] -0.058 | tipifarnib 0.001 | mubritinib -0.179 | [6] -0.05 | [7] -0.02 | [8] -0.062 | [9] -0.05 | entinostat 0.001 | vorinostat -0.027 | citarinostat -0.049 | silmitasertib 0.008 | [10] -0.044 | [11] 0.362
